Experimental data from paper PMC4336329 (PLoS ONE, 2015).
The whole screen tested about 310,000 compounds, of which about 14,000 (4.5%) showed an effect of 50% or more. Effects have a minus sign here. Only a selection was taken, and strong results are over-represented in it overall.

target: human ether-à-go-go-related gene (hERG) potassium channel (human, UniProt Q12809); experiment: primary screen, population patch clamp on CHO cells stably expressing hERG; higher = less effect of the substance
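Also: peak tail current of the secondary pulse compared with the same well before compound.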

Sequence of human ether-à-go-go-related gene (hERG) potassium channel (Q12809 whole entry, looked up): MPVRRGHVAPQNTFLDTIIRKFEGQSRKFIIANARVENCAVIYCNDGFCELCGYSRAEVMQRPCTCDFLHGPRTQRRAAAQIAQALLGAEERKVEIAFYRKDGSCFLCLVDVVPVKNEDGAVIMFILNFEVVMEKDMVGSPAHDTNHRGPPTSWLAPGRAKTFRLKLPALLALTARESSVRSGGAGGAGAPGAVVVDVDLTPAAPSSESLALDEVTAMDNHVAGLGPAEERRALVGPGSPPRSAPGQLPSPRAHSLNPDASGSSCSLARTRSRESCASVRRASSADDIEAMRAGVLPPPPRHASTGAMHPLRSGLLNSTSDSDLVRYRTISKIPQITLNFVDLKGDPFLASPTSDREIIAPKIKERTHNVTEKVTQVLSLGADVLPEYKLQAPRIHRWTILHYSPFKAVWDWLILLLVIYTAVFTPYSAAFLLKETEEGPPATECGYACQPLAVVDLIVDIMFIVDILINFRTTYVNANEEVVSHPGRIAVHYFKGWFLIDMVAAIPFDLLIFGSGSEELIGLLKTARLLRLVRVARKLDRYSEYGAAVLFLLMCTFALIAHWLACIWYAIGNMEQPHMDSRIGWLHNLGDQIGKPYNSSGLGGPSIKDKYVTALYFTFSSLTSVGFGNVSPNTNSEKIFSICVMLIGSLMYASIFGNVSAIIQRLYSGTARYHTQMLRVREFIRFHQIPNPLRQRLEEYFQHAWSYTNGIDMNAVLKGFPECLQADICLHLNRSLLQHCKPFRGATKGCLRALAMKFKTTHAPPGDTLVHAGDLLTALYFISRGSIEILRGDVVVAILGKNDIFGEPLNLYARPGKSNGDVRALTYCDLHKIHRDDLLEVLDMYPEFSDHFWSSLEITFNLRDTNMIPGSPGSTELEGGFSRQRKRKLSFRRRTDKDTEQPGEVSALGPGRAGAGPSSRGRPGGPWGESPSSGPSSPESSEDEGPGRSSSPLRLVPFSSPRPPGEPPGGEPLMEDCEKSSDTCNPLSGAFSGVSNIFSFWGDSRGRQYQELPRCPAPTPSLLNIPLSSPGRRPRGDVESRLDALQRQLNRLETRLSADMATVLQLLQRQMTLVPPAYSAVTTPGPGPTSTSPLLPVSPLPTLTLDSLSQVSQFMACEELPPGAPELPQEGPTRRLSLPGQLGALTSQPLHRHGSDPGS

SMILES	hERG current change (%, negative = inhibition) at 10uM [%]
O=C(CC1NC(=O)NC1=O)Nc1ccccc1 (stereo not drawn)	-0.537
Cc1sc2ncnc(N3CCC(C(=O)NNC(=O)COc4ccccc4F)CC3)c2c1C	-57
Cc1ccc(S(=O)(=O)NCc2ccccc2)cc1C(=O)N(C)Cc1ccc(F)cc1	5.11
CCOC(=O)N1CCC(N2CCCC(CO)(Cc3ccccc3C)C2)CC1 (stereo not drawn)	0.621
CN1CCN(c2ccc(NC(=O)c3ccco3)cc2Cl)CC1	-16.8
CCCOC(=S)NC(=O)c1sc2ccccc2c1Cl	12.3
O=[N+]([O-])c1ccc(Oc2cccc3cccnc23)c([N+](=O)[O-])c1	-52
Cc1ccc(N(CC(=O)NCc2ccc(F)cc2)C(=O)c2ccco2)cc1C	-10.8
Cc1nn2c(NCc3cccnc3)c3c(nc2c1-c1ccccc1)CCC3	-34.2
O=[N+]([O-])c1ccc(O)c(-c2nn[nH]n2)c1	1.52
Cc1ccc(OCCCCn2cnc3ccccc32)c(C)c1.O=C(O)C(=O)O	-20.5
Cc1ccc(S(=O)(=O)N2CCN(C(=O)c3ccccn3)CC2)c(C)c1	20.1
CCCCCSc1cc(OC)c(CCN)cc1OC.O=C(O)/C=C\C(=O)O	-35.9
COc1ccc(Cl)cc1S(=O)(=O)N1CCCC(C(=O)N2CCCC2)C1 (stereo not drawn)	-5.2
CC(=O)Nc1ccc(S(=O)(=O)N2CCN(c3ncccn3)CC2)cc1	6.13
CSCCC1NC(=O)N(CC(=O)Nc2c(Cl)cc(Cl)cc2Cl)C1=O (stereo not drawn)	-2.68
CCOc1ccc(CNc2ncc(-c3ccccc3)n2C)cc1	-38.9
CCOc1ccc(Cn2ccnc2CCl)cc1[N+](=O)[O-]	-33.2
Cn1ncnc1SCc1cn2cccnc2n1	14.2

SMILES	hERG current change (%, negative = inhibition) at 10uM [%]
Cc1cc(N2CCCC2)nc2ccccc12	-41.2
COc1ccc(S(=O)(=O)Nc2ccc(C(F)(F)F)cc2)cc1OC	-12.4
COc1ccc(CNC2CCN(Cc3ccccc3)CC2)cc1	-54.2
Cc1cc(OCC(=O)NCC(O)c2ccccc2)c2c3c(c(=O)oc2c1)CCC3 (stereo not drawn)	16.1
COc1ccccc1C(=O)NCC(=O)Nc1ccccc1	5.97
O=C(NCc1cccnc1)c1cn(-c2ccccc2)nc1-c1ccccc1	-24.3
Cc1ccc(O)c(C2=Nc3ccccc3N=C(c3cccs3)C2)c1	12
COc1ccc(OCC(=O)N2CCN(c3nnc(-c4ccc(C)cc4)c4ccccc34)CC2)cc1	-44.9
CCC1=NN2C(=N)/C(=C/c3ccc(OS(=O)(=O)c4ccccc4)cc3)C(=O)N=C2S1	-3.25
CCN(CC)S(=O)(=O)c1cccc(NC(=S)NC(=O)/C=C/c2ccc(S(=O)(=O)N3CCOCC3)cc2)c1	-6.82
Cc1ccc(/C=C2\SC(=S)N(CCCC(=O)Nc3nccs3)C2=O)cc1	15.7
CCN(CC)Cc1cc2ccccc2c2c1COC2	-44.1
CCOc1ccccc1NC(=O)C1CCCN1C(=O)c1cccs1 (stereo not drawn)	7.83
CN(Cc1ccccc1)CC(O)COc1ccc(CNCc2cccnc2)cc1 (stereo not drawn)	1.13
CO/N=C(\Cn1ncc(N2CCCC2)c(Cl)c1=O)c1ccc(Cl)cc1	-64
CCOc1ccc(CC2CC(=O)NC2=O)cc1 (stereo not drawn)	12.5
OCC1(Cc2ccccc2)CCN(CCCC2CCCC2)CC1	-76.8
O=C(NNC(=O)c1cccs1)c1ccc(Cl)c([N+](=O)[O-])c1	-6.26
CCN(CC)CCCNc1cc(C(F)(F)F)c(C#N)c2nc3ccccc3n12	-18.4

SMILES	hERG current change (%, negative = inhibition) at 10uM [%]
COc1cc(C(=O)NCC(=O)N/N=C(/C)c2cccs2)cc(OC)c1OC	-0.388
COc1cccc(CNC(=O)CCNS(=O)(=O)c2cccs2)c1	-5.11
CN1CCN(c2ccncc2S(=O)(=O)N2CCCCC2)CC1	14.7
O=C(CCC(=O)c1ccc(Cl)s1)Nc1ncccc1O	-28.2
O=C(COC(=O)c1cccc(-n2cnnn2)c1)c1ccc(F)cc1	-0.561
O=C(NCc1ccc2c(c1)OCO2)c1ccc(CN2CCc3ccccc3C2)cc1	-52.5
O=[N+]([O-])c1ccccc1OCCCOc1cccc2cccnc12	-15.3
CCc1ccc(-c2cc(C(=O)NCc3ccco3)c3ccccc3n2)s1	-9.4
Cc1ccc(NC(=O)COC(=O)CCC(=O)c2cccs2)cc1	-6.94
CCN1CCN(C(=S)Nc2ccc3nc(N4CCN(C)CC4)cc(C)c3c2)CC1	-2.94
CCCCn1c(SCC(=O)NCCOC)nc2ccc(N3CCOCC3)cc2c1=O	-2.94
COc1ccc(CCNC(=O)CCN2C(=O)[C@@H]3Cc4ccccc4CN3C2=O)cc1	-28.3
CCN(CC)S(=O)(=O)c1ccc(OC)c(NC(=O)c2cccc([N+](=O)[O-])c2C)c1	-63.8
COc1ccc(-c2cc(=O)[nH]c(=O)[nH]2)cc1	-3.74
O=C(NCc1ccccn1)C1CC(=O)N(C2CCCC2)C1 (stereo not drawn)	9.62
N#Cc1nc(COc2cccc(Cl)c2)oc1NCc1ccncc1	-73.7
Cc1nnn(-c2nonc2N)c1C(=O)N/N=C/c1cccc2ccccc12	-7.26
COc1ccc(Br)cc1CN(C)CC(O)COc1ccc(Br)cc1 (stereo not drawn)	-74.6
Cc1nc2ccccc2c(=O)n1-c1ccc(Cl)cc1Cl	-0.324
